Source: PubChem BioAssay
Shown are actives, neighbours in structure and some others; about 19% of the full set was active somewhere.
ELG1 repair inh: blocks ELG1-dependent DNA repair in HEK293T cells; HEK293T ELG1-luciferase reporter, luminescence, 16 h; DNA damage induced by 5-fluorouridine; Potency, µM (highest dose often 46.1 µM), for inactives: top-dose activity change, negative = inhibition, actives largely listed as inhibitors; 2.3% of 330,000 active; further: potency means the concentration at half of the fitted maximal effect; nearly all actives have a fitted effect of over 55% in size
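HEK293T cells expressing luciferase-tagged ELG1 (2,000/well) received 5-Fluorouridine plus compound or DMSO for 16 hr at 37 °C. Luciferase was read by ONE-Glo luminescence after 30 min at room temperature.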
TDP1 cell noCPT: qHTS for Inhibitors of human tyrosyl-DNA phosphodiesterase 1 (TDP1): qHTS in cells in absence of CPT; DT40 Tdp1-/- hTDP1 cells, no CPT, ATP luminescence, 48 h; Potency, µM (top dose mostly 46.2 µM), without a hit: at the highest dose activity change, negative = growth inhibition, most hits filed as inhibitors; 15% of 420,000 active; AID 686978, 2013; further: potency means the concentration at half of the fitted maximal effect; nearly all actives have a fitted effect of over 55% in size
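Growth kinetics read by CellTiter-Glo luminescence after ≥48 hr at 37 °C. Cells: DT40 Tdp1-/- stably carrying human TDP1, 400 per well, compound exposure in the absence of CPT (DMSO vehicle).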
HT1080 IDH1KD tx: HT-1080 IDH1 knockdown cell toxicity (counter line); HT-1080 IDH1 knockdown viability, ATP luminescence, 48 h; 2% of 360,000 active; AID 686971; Potency, µM (doses to about 46.1 µM), for inactives: at the top dose activity, negative = toxicity, most hits filed as cytotoxic;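 further: potency means the concentration at half of the fitted maximal effect; 0% = DMSO wells and -100% = cell-free medium wells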
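Using the IDH1-knockdown HT-1080 line run in the same batch and compound series as the NT line, viability after 48 h at 37 °C was determined by CellTiter-Glo luminescence and expressed as % activity.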
TDP1 cell CPT: growth inhibition of DT40 Tdp1-/-;hTDP1 cells with camptothecin (screen for TDP1 inhibitors); chicken DT40 Tdp1-/-;hTDP1 cells + 20 nM CPT, ATP luminescence, 48 h; Potency, µM (highest dose often 46.2 µM), inactives show top-dose activity change, negative = growth inhibition, hits mostly inhibitors; 12% of 420,000 active; AID 686979; further: potency means the concentration at half of the fitted maximal effect; nearly all actives have a fitted effect of over 55% in size
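Chicken DT40 Tdp1-/- cells stably complemented with human TDP1 were seeded at 400 cells/well in medium containing 20 nM camptothecin, exposed to pin-transferred compounds, and grown at 37 °C for at least 48 hr. Viability was read as ATP luminescence.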
IL-1B inflam inh: inhibitors of inflammasome signaling (IL-1 beta secretion) | THP-1 LPS/ATP IL-1B secretion, AlphaLISA, 16 h; active compounds read low | 4.7% of 360,000 active | activity change, % at 57.5 µM; in the data active means activity change below about -50%; inconclusive means mostly about -30% to -49%
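Secreted IL-1B measured by AlphaLISA bead assay after 16 h compound exposure of THP-1 cells; compounds (final up to 57.5 uM) added 1 h before LPS (250 ng/mL) and ATP (1.25 mM) stimulation; lower signal means less secretion.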
HT1080-NT tox: kills 2HG-producing HT-1080-NT fibrosarcoma cells | HT-1080-NT fibrosarcoma viability, CellTiter-Glo ATP luminescence, 48 h | Potency, µM (top dose mostly 46.1 µM), inactives show at the top dose activity, negative = less viability, actives largely listed as cytotoxic | 1.6% of 360,000 active;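 further: NT is the 2HG producing partner of a matched IDH1 knockdown line; potency means the concentration at half of the fitted maximal effect; 0% = DMSO-treated cells and -100% = media-only wells without cells; nearly all actives have a fitted effect of over 55% in size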
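750 cells/well, RPMI + 5% FBS; 2 h settle, compound pin-transfer, 48 h at 37 degrees C. CellTiter-Glo 10 min RT, luminescence. Normalized to DMSO and media-only wells.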
* hit, by the source's call; ? = inconclusive; . = no result shown; [ ] = dose if it differs, or a comment. Unless noted, the call rests on the fitted dose curve; in most records, active means well fitted curve in the direction sought with a large enough effect; inconclusive means small, poorly fitted or top-dose-only effect, or another doubt; inactive means no such curve, though single readings can be large; an effect the other way counts as inactive or inconclusive. Unless noted, on the % scale 0 is the no-effect control and ±100 the full control effect.

SMILES	ELG1 repair inh	TDP1 cell noCPT	HT1080 IDH1KD tx	TDP1 cell CPT	IL-1B inflam inh	HT1080-NT tox
CCCOc1ccc2oc(=O)c3c(c2c1)CCCN3C(=O)CN1CCCC(C(=O)OCC)C1 (stereo not drawn)	9%	23µM*	-7%	?	10	-4%
O=C(NCC(=O)N1CC(O)CC1C(=O)N1CCCC1C(=O)OCc1ccccc1)OCc1ccccc1 (stereo not drawn)	1%	-11%	?	?	-21	-21%
COc1ccc(CCNC(=O)c2ccc(N(C)S(=O)(=O)c3ccc(C)cc3)cc2)cc1	?	16µM*	-4%	?	-2	-9%
CCCCN1C(=O)C(CC(=O)NCc2ccco2)CC(C(=O)N2CCOCC2)=C1C (stereo not drawn)	.	19%	9%	2%	13	12%
CC(=O)/C=C/c1ccccc1Oc1c(F)c(F)nc(F)c1F	?	26µM*	?	?	-27	?
C1=C(CCNc2ncnc3c2[nH]c2ccccc23)CCCC1	18%	0.41µM*	26µM*	0.73µM*	-84*	26µM*
O=C(NCc1ccccc1)NC12CC3CC(CC(C3)C1)C2	-8%	21µM*	-5%	15µM*	-1	3%
COc1cccc(NC(=S)N2CCC(N(C)CC3CCCO3)CC2)c1 (stereo not drawn)	?	-1%	10%	-19%	-3	13%
CC(C)CCNC(=O)c1cc(S(=O)(=O)N2CCCCC2)ccc1N1CCOCC1	-4%	?	5%	-13%	-11	11%
C(=N\N1CCN(Cc2ccccc2)CC1)/c1ccccc1	?	24%	11%	?	-27	13%
CN(Cc1ccccc1)C(=C(Cl)Cl)/C(=C1/NCCN1C)[N+](=O)[O-]	-8%	9%	3%	-8%	11	22%
COc1ccccc1-n1cc(-c2ccc(Br)cc2)[nH]c1=S	1%	13µM*	-28%	16µM*	4	-1%
CC(NC(=O)CCC(=O)Nc1ccccc1O)c1ccccc1 (stereo not drawn)	.	-1%	18%	3%	15	14%
Cc1cnc(CNc2cc(-c3ccccc3Cl)ncn2)cn1	.	2%	.	5%	.	.
O=c1cnnc(N/N=C/C2CC=CCC2)[nH]1 (stereo not drawn)	23%	11%	0%	15%	13	-6%
CCOC(=O)c1c(NC(=O)COc2cccc3c2CCN(CC)C3=O)sc2c1CCC2	?	8.2µM*	12%	?	-2	19%
Cn1c(SCC(=O)c2ccc3c(c2)NC(=O)CO3)nc2ccccc21	-6%	?	30%	?	43	10%
CN(C)C(=O)c1cc(C(=O)c2ccccc2C(F)(F)F)c[nH]1	6.5µM*	?	9%	?	61	9%
CCc1cccc(C)c1NC(=O)c1cc(CN2CCCC2)on1	.	-19%	.	1%	.	.
CC1=C(C(=O)Nc2ccc(C)cc2C)C(c2sccc2C)n2ncnc2N1 (stereo not drawn)	.	-6%	.	-7%	.	.
COc1cccc(NC(=O)CN(C)C(=O)c2ccc3[nH]c4c(c3c2)CC(C)CC4)c1 (stereo not drawn)	11%	?	-20%	?	?	-7%
Cc1ccc(CN2CCN(/N=C/c3ccc(C(F)(F)F)cc3)CC2)cc1	22%	?	-7%	?	-4	-10%
O=C1/C(=C/c2ccc(Br)cc2)Oc2cc(O)ccc21	?	?	?	-4%	0	-20%
COc1ccc(-c2cc(C(F)(F)F)n3nc(C(=O)N4CCN(C(=O)c5ccco5)CC4)cc3n2)cc1	?	21µM*	7%	15µM*	-15	16%
COc1ccc(N2C(=O)CC(Sc3nnc(-c4ccccc4)o3)C2=O)cc1 (stereo not drawn)	12%	2.9µM*	-1%	2.9µM*	-29	-1%
SMILES	ELG1 repair inh	TDP1 cell noCPT	HT1080 IDH1KD tx	TDP1 cell CPT	IL-1B inflam inh	HT1080-NT tox
CN(C)S(=O)(=O)c1cccc(C(=O)NCC(C)(C)CNC(=O)c2cccc(S(=O)(=O)N(C)C)c2)c1	?	?	-10%	-29%	-9	-2%
COc1ccc2c(c1)[nH]c1c(Cl)ncnc12	5%	?	9%	?	-95*	5%
Cc1cn2c(=O)cc(COC(=O)c3ccc(NC(=O)C(C)Oc4ccccc4)cc3)nc2s1 (stereo not drawn)	.	0%	.	-7%	.	.
CCc1ccc2nc(N(CCCN(C)C)C(=O)c3ccc(S(=O)(=O)N(C)C4CCCCC4)cc3)sc2c1	-8%	?	23µM*	16µM*	-61*	?
CCOc1ccc(-c2cc(NC(=O)Nc3cccc(C(C)=O)c3)c(C(=O)OC)s2)cc1	.	-10%	.	23µM*	.	.
CC(C)NC(=S)N/N=C/c1ccccc1[N+](=O)[O-]	-17%	?	-1%	5%	19	-4%
COC(=O)C[C@H](NC(=O)[C@H](C)NC(=O)[C@@H](NC(=O)OCc1ccccc1)C(C)C)C(=O)CF	.	10%	.	-2%	.	.
COCCNc1nc(NCCOC)c2sc(-c3ccccc3)cc2n1	.	26µM*	-4%	26µM*	.	-11%
COc1ccc(Br)cc1CC1C(=O)Nc2ccccc21 (stereo not drawn)	.	7.3µM*	.	8.2µM*	.	.
Cc1cc(OC(C)C(=O)N2CCN(c3ccccc3)CC2)c2c(C)c(C)c(=O)oc2c1 (stereo not drawn)	16µM*	29µM*	-5%	?	-3	1%
Clc1ccccc1-c1nc(NC2CCNCC2)c2ccccc2n1	.	26µM*	.	10µM*	.	.
CCN(CC)CCNc1ccc(C)c2sc3ccc(O)cc3c(=O)c12	.	0.15µM*	?	0.16µM*	-101*	-23%
CC1CCCCN1CCCNC(=O)c1ccc2c(c1)sc1nc(-c3ccc(F)cc3)cn12 (stereo not drawn)	.	3.3µM*	.	2.3µM*	.	.
COc1ccc(NC(=O)C2CC(=O)N=C(N)S2)cc1 (stereo not drawn)	-2%	3%	16%	4%	11	5%
CC1CCc2c(sc(NC(=O)c3cc(-c4ccc(Br)cc4)on3)c2C(N)=O)C1 (stereo not drawn)	.	-13%	.	-28%	.	.
Cc1cccc(-n2[nH]c3c4c(ccc3c2=O)C(=O)c2ccccc2C4=O)c1	-16%	?	-2%	21µM*	-27	-2%
Cc1cc([N+](=O)[O-])nn1CC(=O)N/N=C/c1ccccc1Br	-3%	-16%	-7%	-23%	1	-8%
CCN(CC(=O)Nc1ccccc1C(F)(F)F)C(=O)c1ccccc1Cc1ccccc1	-7%	21µM*	-11%	?	-26	-6%
